T cruzi growth-1 – T. cruzi proliferation inhibition | T. cruzi beta-gal in NIH3T3, GalScreen luminescence, 90 h | inhibition, % at 8.34 µM | actives 5.9% (n = 77,000) | AID 624255;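 active means mean inhibition above about 93%, with at least 55% of replicates each passing it, limit read from the data, passing the limit was not always enough; inconclusive means only one of those two conditions holds; inactive means neither condition holds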
C diff growth – blocks growth of Clostridium difficile. growth activity, negative = inhibition, % at 16 µg/mL (by protocol). actives 0.25% (n = 86,000). Clostridium difficile clinical isolate growth, OD600, 24 h; stronger effect = lower value. AID 1259249;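 active means mean growth activity at or below -80% and every replicate also at or below -80%; inconclusive means mean at or below -80% but some replicate above -80%; inactive means mean growth activity above -80%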;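 further: 0% = DMSO wells and -100% = levofloxacin 16 µg/mL wells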
T cruzi growth-2 – blocks T. cruzi growth in NIH3T3 host cells | inhibition, % at 8.35 µM | shares compounds with T cruzi growth-1 | actives 72% (n = 5,600) | T. cruzi beta-gal in NIH3T3, GalScreen luminescence, 90 h | AID 651739;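 active means mean replicate inhibition above about 95% and at least 55% of replicates individually reaching it, limit read from the data; inconclusive means only one of the two criteria is met; inactive means neither criterion is met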
T cruzi growth-3 – blocks T. cruzi growth in NIH3T3 host cells. inhibition, % at 2.09 µM. shares compounds with T cruzi growth-1. T. cruzi beta-gal in NIH3T3, GalScreen luminescence, 90 h. actives 21% (n = 5,600). AID 651740;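 active means mean inhibition above about 95%, with at least 55% of replicates also reaching it, limit read from the data; inconclusive means meets just one of the two conditions; inactive means meets neither condition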;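 further: plate controls were neutral control median for no effect and positive control median for full effect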
NIH3T3 tox – NIH/3T3 (mouse) viability loss. shares compounds with T cruzi growth-1. NIH/3T3 viability, CellTiter-Glo ATP luminescence, 90 h. actives 14% (n = 5,600). AID 651742. cytotoxicity (signal decrease), % at 8.35 µM;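 active means mean signal decrease across replicates above about 35% based on untreated-well scatter, with enough replicates individually passing, limit read from the data; inconclusive means no rule stated though some were filed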;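 further: 0% = median of neutral control wells and 100% = median of positive control wells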
NIH3T3 tox 2 – kills mouse NIH/3T3 fibroblasts. inhibition, % at 24.9 µM. AID 651744. NIH/3T3 viability, CellTiter-Glo ATP luminescence, 90 h. shares compounds with T cruzi growth-1. actives 56% (n = 5,600);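 active means mean loss of cell viability signal at or above a set limit, and enough replicates individually reaching it; inconclusive means meets only the mean limit or only the replicate share; inactive means meets neither condition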;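 further: 0% = median of neutral control wells and 100% = median of positive control wells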
Active calls of the source: *; u = inconclusive; x = not tested or not shown. The full list was thinned out, with hits kept by preference.

SMILES | T cruzi growth-1 | C diff growth | T cruzi growth-2 | T cruzi growth-3 | NIH3T3 tox | NIH3T3 tox 2
C[C@H](O)C#Cc1ccc([C@@H]2[C@@H](CO)N3CCCCN(S(=O)(=O)c4ccccc4)C[C@H]23)cc1 | 111* | -8 | 61 | -18 | 16 | 8
COCC(=O)Nc1ccc2c(c1)C(=O)N(C)C[C@@H](OC)[C@@H](C)CN(C)[C@@H](C)CO2 | 25 | -3 | x | x | x | x
C[C@H](CO)N1C[C@H](C)[C@@H](CN(C)Cc2ccc(Cl)c(Cl)c2)OCCCC[C@H](C)Oc2ccc(NC(=O)CCC(F)(F)F)cc2C1=O | 80 | 8 | x | x | x | x
COCC(=O)N1[C@H](C(=O)Nc2ccccc2)[C@@H](CO)[C@@H]2Cn3c(ccc(-c4ccc(F)cc4)c3=O)[C@@H]21 | 10 | 0 | x | x | x | x
C[C@@H]1CCCCO[C@@H](CN(C)S(=O)(=O)c2cccs2)[C@H](C)CN([C@@H](C)CO)C(=O)c2cc(N(C)C)ccc2O1 | 33 | -1 | x | x | x | x
O=C(C[C@@H]1C[C@@H]2c3cc(NC(=O)c4ccc5c(c4)OCO5)ccc3O[C@@H]2[C@H](CO)O1)NCc1ccc(Oc2ccccc2)cc1 | -11 | -20 | x | x | x | x
CN1c2ccc(-c3ccc(F)cc3)cc2[C@H]2[C@H](CCN2C(=O)Cc2ccccn2)[C@H]1CO | 5 | -13 | x | x | x | x
COc1ccc(NC(=O)Nc2ccc3c(c2)C(=O)N([C@H](C)CO)C[C@H](C)[C@H](CN(C)C(=O)Nc2ccc(C(F)(F)F)cc2)OCCCC[C@H](C)O3)cc1 | u | -6 | 109* | 99* | 5 | 7
COc1ccc(C#Cc2ccc([C@@H]3[C@@H](CO)N4CCCCN(S(=O)(=O)c5ccccc5)C[C@H]34)cc2)cc1 | 67 | 11 | x | x | x | x
CC(C)CC#Cc1ccc2c(c1)O[C@H](CN(C)CC1CCOCC1)[C@@H](C)CN([C@@H](C)CO)S2(=O)=O | 106 | 16 | x | x | x | x
O=C(c1ccc2c(c1)OCO2)N1CCCCN2[C@H](CO)[C@H](c3ccc(-c4ccccc4)cc3)[C@H]2C1 | 61 | -2 | x | x | x | x
COc1ccccc1S(=O)(=O)N[C@@H]1CC[C@H](CCNC(=O)C2CCC2)O[C@H]1CO | x | 1 | x | x | x | x
CC=Cc1ccc2n(c1=O)C[C@H]1[C@H](CO)[C@@H](C(=O)NCCC)[C@@H]2N1C(=O)c1ccncc1 (mixture of isomers) | x | 2 | x | x | x | x
O=C(C[C@H]1C=C[C@H](NC(=O)Nc2cc(F)ccc2F)[C@@H](CO)O1)Nc1ccccc1 | 6 | x | x | x | x | x
CCC(=O)NC[C@H]1N[C@H](CO)[C@@H]1c1ccc(-c2ccccc2F)cc1 | x | -6 | x | x | x | x
CC(C)NC(=O)N(C)C[C@H]1Oc2cc(C#Cc3ccccn3)ccc2S(=O)(=O)N([C@H](C)CO)C[C@H]1C | 111* | -4 | 99* | 46 | 4 | 40*
Cc1ccccc1-c1ccc([C@H]2[C@H]3CN(C(=O)NC4CCCC4)CCCCN3[C@H]2CO)cc1 | 112* | 10 | 105* | 53 | -11 | 55*
COc1ccccc1-c1cnc2c(c1)C(=O)N([C@H](C)CO)C[C@@H](C)[C@@H](CN(C)C(C)=O)O2 | 99* | -3 | u | 42 | 16 | 24
CC(=O)N1[C@@H]2Cn3c(ccc(-c4cccnc4)c3=O)[C@H]1[C@@H](C(=O)NC1Cc3ccccc3C1)[C@@H]2CO | 74 | 2 | x | x | x | x
CCc1csc(N2[C@H](CO)[C@@H](c3ccc(-c4ccc(F)cc4)cc3)[C@@H]2C#N)n1 | 103* | 8 | 102* | 53 | 18 | 103*
CCCN(C)C[C@@H]1Oc2cc(C#Cc3ccccc3)ccc2S(=O)(=O)N([C@@H](C)CO)C[C@H]1C | 26 | -1 | x | x | x | x
CN(C)CC(=O)N1[C@@H](C#N)[C@H](c2ccc(C#CC3CCCCC3)cc2)[C@@H]1CO | 102* | 0 | 98* | 38 | 20 | 104*
COc1cccc(C(=O)Nc2ccc3c(c2)OC[C@H](C)N(CCc2ccccc2)C[C@@H](C)[C@H](OC)CN(C)C3=O)c1 | 108* | x | 101* | 71 | 8 | 10
Cc1noc(C)c1S(=O)(=O)N(C)C[C@H]1OCCCC[C@H](C)Oc2ccc(NC(=O)Nc3cccc4ccccc34)cc2C(=O)N([C@H](C)CO)C[C@H]1C | x | 0 | x | x | x | x
C[C@H]1CCCCO[C@@H](CN(C)C(=O)Nc2ccc3c(c2)OCO3)[C@@H](C)CN([C@@H](C)CO)C(=O)c2cc(NC(=O)Nc3ccccc3)ccc2O1 | 117* | -9 | 111* | 6 | -15 | -2
SMILES | T cruzi growth-1 | C diff growth | T cruzi growth-2 | T cruzi growth-3 | NIH3T3 tox | NIH3T3 tox 2
CC(C)CC#Cc1ccc2c(c1)O[C@@H](CN(C)C(=O)Nc1ccccc1)[C@H](C)CN([C@H](C)CO)S2(=O)=O | 121* | 2 | 108* | 93 | 23 | 88*
Cc1noc(C)c1NC(=O)Nc1ccc2c(c1)CC(=O)N([C@@H](C)CO)C[C@@H](C)[C@@H](CN(C)CC1CCCCC1)O2 | -37 | -3 | x | x | x | x
C[C@H](CO)N1C[C@H](C)[C@H](CN(C)Cc2cccnc2)Oc2cc(-c3ccncc3)ccc2S1(=O)=O | 71 | 6 | x | x | x | x
C[C@@H]1CN([C@H](C)CO)C(=O)Cc2cc(NS(=O)(=O)c3ccc(Cl)cc3)ccc2O[C@H]1CN(C)CC1CCCCC1 | 106* | 55 | 96* | u | 27 | 106*
C/C=C/c1ccc2c(c1)O[C@H](CN(C)S(C)(=O)=O)[C@@H](C)CN([C@H](C)CO)S2(=O)=O | -11 | 3 | x | x | x | x
C[C@@H]1CN([C@H](C)CO)C(=O)c2cc(C#CC3CCCC3)cnc2O[C@H]1CN(C)S(=O)(=O)c1cccc(F)c1 | u | -1 | 104* | 80 | 32 | 77*
COc1ccccc1CN1CC[C@@H]2[C@H]1c1cc(-c3cccc(F)c3)ccc1N[C@@H]2CO | 26 | -1 | x | x | x | x
CC=Cc1ccc2n(c1=O)C[C@H]1[C@H](CO)[C@@H](C(=O)NCc3ccccc3Cl)N(S(C)(=O)=O)[C@@H]21 (mixture of isomers) | 107* | -9 | 74 | 13 | 0 | 12
C[C@@H]1CN([C@H](C)CO)S(=O)(=O)c2ccc(C#CCC3CCCC3)cc2O[C@H]1CN(C)C(=O)CN(C)C | 113 | 1 | x | x | x | x
O=C(C[C@@H]1CC[C@@H]2[C@H](COC[C@@H](O)CN2Cc2cc(F)ccc2F)O1)N1CCc2ccccc2C1 | 65 | -5 | x | x | x | x
COc1ccc(CN2C[C@@H](C)[C@H](OC)CN(C)C(=O)c3ccc(NC(=O)c4nc5ccccc5s4)cc3OC[C@H]2C)cc1 | 91 | 9 | x | x | x | x
CCNC(=O)C[C@H]1CC[C@H]2[C@@H](COc3ccc(NC(=O)Nc4ccccc4C)cc3C(=O)N2C)O1 | 65 | -5 | x | x | x | x
